Results filed as inconclusive are left out. Active and inactive are the calls of the source. Rule for the calls, unless noted: active = hit-call score of the fitted dose curve at least 0.9, where 1 is the maximum; inactive = score below 0.9.
What was measured:
[1] = ATG_NFI_CIS: Attagene CIS-FACTORIAL HepG2 Assay for human Nuclear Factor I (NFI) (AID 2282989); details: HepG2 cis-regulatory reporter, NFI response element transcription; actives raise or lower the signal
Summary of the method: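 Read-out: reporter mRNA via RT-PCR plus capillary electrophoresis with fluorescence detection. Transiently transfected HepG2 (endogenous TF activity on cis promoters), 24 h compound exposure; gain or loss of signal fitted against DMSO.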

[2] = molecular target: Myc proto-oncogene protein (Homo sapiens) (UniProt P01106); assay: ATG_Myc_CIS: Attagene CIS-FACTORIAL HepG2 Assay for human Myelocytomatosis (Myc) Proto-Oncogene Transcription Factor (AID 2282990); details: HepG2, Attagene cis-reporter transcription factor activity; actives raise or lower the signal
Chain of Myc proto-oncogene protein (Homo sapiens) (P01106 whole entry, looked up): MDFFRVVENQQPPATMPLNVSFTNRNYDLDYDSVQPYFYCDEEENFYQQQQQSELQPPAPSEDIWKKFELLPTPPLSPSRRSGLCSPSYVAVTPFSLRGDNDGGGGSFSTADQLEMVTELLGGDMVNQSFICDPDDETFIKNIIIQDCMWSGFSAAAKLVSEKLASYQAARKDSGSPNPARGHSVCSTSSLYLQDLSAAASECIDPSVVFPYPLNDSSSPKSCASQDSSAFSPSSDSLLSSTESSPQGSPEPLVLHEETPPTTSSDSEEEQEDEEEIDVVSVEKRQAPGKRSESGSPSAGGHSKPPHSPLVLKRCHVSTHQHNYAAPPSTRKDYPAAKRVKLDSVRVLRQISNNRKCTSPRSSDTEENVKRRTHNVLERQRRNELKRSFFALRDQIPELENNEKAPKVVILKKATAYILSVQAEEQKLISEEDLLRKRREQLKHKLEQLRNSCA
Summary of the method: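 DMSO-normalised, bidirectionally fitted reporter mRNA signal. HepG2 cells transfected with cis reporter constructs, treated 24 h; transcripts detected by RT-PCR, 6-FAM primer extension and CE.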

[3] = ATG_NRF2_ARE_CIS: Attagene CIS-FACTORIAL HepG2 Assay for human Nuclear Factor Erythroid 2 Related Factor 2 (NFR2) response to Antioxidant Response Elements (ARE) (AID 2282992); details: HepG2 Attagene ARE/NRF2 reporter, transcription factor activity; actives raise or lower the signal;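 for AC50: reporter mRNA level measured by RT-PCR and capillary electrophoresis fluorescence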
Summary of the method: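 Endogenous transcription factor activity in human liver HepG2 cells is tracked via a cis-element-driven reporter within a multiplexed set. mRNA induction is read by RT-PCR and capillary electrophoresis after 24 h, with DMSO as baseline.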

[4] = ATG_Oct_MLP_CIS: Attagene CIS-FACTORIAL HepG2 Assay for human Octamer-Binding Transcription Factor (Oct) (AID 2282993); details: HepG2 Attagene cis-factorial Oct reporter, mRNA; actives raise or lower the signal
Summary of the method: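 Read-out: reporter mRNA via RT-PCR plus capillary electrophoresis of 6-FAM-labelled fragments. Transiently transfected HepG2, 24 h exposure, endogenous TF activity on cis elements. Gain or loss of signal fitted relative to DMSO.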

[5] = BSK_3C_TissueFactor: BioMAP Diversity Plus: 3C Assay for Tissue Factor Biomarker Activity (AID 2282997); details: BioMAP 3C HUVEC, tissue factor biomarker readout; actives raise or lower the signal
Summary of the method: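 HUVEC, 3C system, 24 h post-dose; Tissue Factor by ELISA; bidirectional fit vs DMSO baseline.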

[6] = BSK_3C_uPAR: BioMAP Diversity Plus: 3C Assay for Urokinase-type plasminogen activator receptor (uPAR) Biomarker Activity (AID 2282998); details: BioMAP 3C HUVEC, uPAR biomarker ELISA; actives raise or lower the signal
Summary of the method: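 HUVEC primary cells; 24 h post-dose; uPAR by ELISA; gain or loss of signal fitted bidirectionally vs DMSO baseline.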

[7] = BSK_3C_VCAM1: BioMAP Diversity Plus: 3C Assay for Vascular cell adhesion molecule 1 (VCAM1) Biomarker Activity (AID 2282999); details: BioMAP 3C HUVEC, VCAM1 ELISA, cytokine-stimulated; actives raise or lower the signal
Summary of the method: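 Vascular primary endothelium (human umbilical vein) was exposed to chemicals and assayed 24 h later. VCAM-1 levels came from ELISA, with DMSO serving as baseline for bidirectional fitting.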

[8] = BSK_4H_Eotaxin3: BioMAP Diversity Plus: 4H Assay for Eotaxin 3 Biomarker Activity (AID 2283000); details: primary human endothelial cells (HUVEC); actives raise or lower the signal;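 note: CCL26 protein level quantified by ELISA in parallel with SRB cytotoxicity check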
Summary of the method: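 Readout is Eotaxin-3 (CCL26) level by ELISA in primary human umbilical vein endothelial cells harvested 24 h after chemical exposure; activity fitted in both directions against DMSO control.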

[9] = molecular target: human Peroxisome Proliferator-activated Receptor alpha (PPARa), PPARA (gene 5465) (UniProt Q07869); assay: ATG_PPARa_TRANS: Attagene TRANS-FACTORIAL HepG2 Assay for human Peroxisome Proliferator-activated Receptor alpha (PPARa) (AID 2283001; active = hit-call score of the fitted dose curve at least 0.9, where 1 is the maximum;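 for AC50: potency for gain of reporter signal over DMSO so agonist or activator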)
Chain of human Peroxisome Proliferator-activated Receptor alpha (PPARa), PPARA (gene 5465) (Q07869 whole entry, looked up, the tested form may be a part): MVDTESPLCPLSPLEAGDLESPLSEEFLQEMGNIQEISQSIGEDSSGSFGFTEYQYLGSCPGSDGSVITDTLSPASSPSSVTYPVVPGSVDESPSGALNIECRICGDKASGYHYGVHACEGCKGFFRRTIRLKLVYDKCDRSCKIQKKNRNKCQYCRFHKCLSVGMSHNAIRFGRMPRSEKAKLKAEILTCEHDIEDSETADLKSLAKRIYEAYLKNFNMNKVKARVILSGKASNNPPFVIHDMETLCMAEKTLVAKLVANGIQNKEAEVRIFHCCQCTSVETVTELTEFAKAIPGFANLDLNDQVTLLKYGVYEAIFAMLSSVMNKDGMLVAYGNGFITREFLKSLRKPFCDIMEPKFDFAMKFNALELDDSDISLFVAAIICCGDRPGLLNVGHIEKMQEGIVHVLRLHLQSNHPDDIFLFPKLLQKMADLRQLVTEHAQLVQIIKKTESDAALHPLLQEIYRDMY
Summary of the method: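 Exposure: 24 h, transiently transfected HepG2 cells. Endpoint: GAL4-UAS reporter mRNA, RT-PCR with capillary electrophoresis fluorescence. Baseline: DMSO; increases fitted.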

[10] = read-out: Intercellular Adhesion Molecule 1 (ICAM1), ICAM1 (gene 3383); assay: BSK_3C_ICAM1: BioMAP Diversity Plus: 3C Assay for Intercellular Adhesion Molecule 1 (ICAM1) Biomarker Activity (AID 2283003); details: primary human endothelial cells (HUVEC); actives raise or lower the signal
Summary of the method: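 Using DMSO as baseline, bidirectional curve fitting was applied to ICAM-1 ELISA signals from HUVEC in the 3C system, measured 24 h after compound addition.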

[11] = molecular target: human Retinoic Acid Receptor beta (RARb), RARB (gene 5915) (UniProt P10826); assay: ATG_RARb_TRANS: Attagene TRANS-FACTORIAL HepG2 Assay for human Retinoic Acid Receptor beta (AID 2283004; active = hit-call score of the fitted dose curve at least 0.9, where 1 is the maximum)
Chain of human Retinoic Acid Receptor beta (RARb), RARB (gene 5915) (P10826 whole entry, looked up, the tested form may be a part): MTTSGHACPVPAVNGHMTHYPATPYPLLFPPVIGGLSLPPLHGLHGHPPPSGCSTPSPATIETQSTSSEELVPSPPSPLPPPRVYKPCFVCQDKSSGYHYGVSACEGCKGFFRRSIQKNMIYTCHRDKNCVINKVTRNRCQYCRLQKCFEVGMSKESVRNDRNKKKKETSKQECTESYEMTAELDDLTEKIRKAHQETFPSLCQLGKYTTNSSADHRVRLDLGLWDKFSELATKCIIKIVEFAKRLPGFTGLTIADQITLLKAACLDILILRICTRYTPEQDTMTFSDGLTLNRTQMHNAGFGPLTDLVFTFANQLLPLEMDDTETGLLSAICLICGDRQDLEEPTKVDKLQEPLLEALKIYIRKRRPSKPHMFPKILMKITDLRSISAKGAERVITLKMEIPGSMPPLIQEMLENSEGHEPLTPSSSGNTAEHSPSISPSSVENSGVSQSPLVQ
Summary of the method: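 Readout is reporter mRNA induction: RNA reverse-transcribed, PCR-amplified, FAM-labelled, HpaI-cut and resolved by capillary electrophoresis. Transiently transfected HepG2 cells carrying exogenous NR–Gal4 chimeras were dosed for 24 h; activity fitted upward relative to DMSO.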

[12] = molecular target: Retinoic acid receptor alpha (Homo sapiens) (UniProt P10276); assay: ATG_RARa_TRANS: Attagene TRANS-FACTORIAL HepG2 Assay for human Retinoic Acid Receptor alpha (RARa) (AID 2283005; active = hit-call score of the fitted dose curve at least 0.9, where 1 is the maximum)
Chain of Retinoic acid receptor alpha (Homo sapiens) (P10276 whole entry, looked up, the tested form may be a part): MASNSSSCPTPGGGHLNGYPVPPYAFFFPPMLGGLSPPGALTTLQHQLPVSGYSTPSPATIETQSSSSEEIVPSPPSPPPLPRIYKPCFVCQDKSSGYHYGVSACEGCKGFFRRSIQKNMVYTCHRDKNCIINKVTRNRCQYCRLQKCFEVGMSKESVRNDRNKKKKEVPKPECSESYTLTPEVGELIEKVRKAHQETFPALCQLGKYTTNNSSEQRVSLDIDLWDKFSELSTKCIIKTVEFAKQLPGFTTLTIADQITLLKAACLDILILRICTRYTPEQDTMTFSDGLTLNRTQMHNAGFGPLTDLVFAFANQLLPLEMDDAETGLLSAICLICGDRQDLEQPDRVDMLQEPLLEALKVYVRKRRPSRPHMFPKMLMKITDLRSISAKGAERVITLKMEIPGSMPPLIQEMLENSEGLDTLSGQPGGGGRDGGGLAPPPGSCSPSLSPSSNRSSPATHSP
Summary of the method: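 HepG2 cells transiently transfected with multiple reporter units expressing chimeric RARα-GAL4 fusion, with GAL4-UAS-driven reporters. After 24 h compound exposure, reporter mRNA induction quantified by RT-PCR and capillary electrophoresis with fluorescent labeling; gain-of-signal fitted relative to DMSO control.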

[13] = BSK_3C_Proliferation: Cell Proliferation Assessment in the BioMAP Diversity Plus: 3C Assay (AID 2283006); details: primary human endothelial cells (HUVEC);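 for AC50: potency may reflect either rise or fall in cell number versus DMSO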
Summary of the method: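 Measured here: sulforhodamine B (0.1%) staining of TCA-fixed sub-confluent umbilical vein endothelial cultures 48 h post-dosing, absorbance 560 nm. DMSO served as negative control and baseline; both signal gain and loss were modelled.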

[14] = molecular target: Peroxisome proliferator-activated receptor gamma (Homo sapiens) (UniProt P37231); assay: ATG_PPARg_TRANS: Attagene TRANS-FACTORIAL HepG2 Assay for human Peroxisome Proliferator-activated Receptor-gamma (PPARg) (AID 2283007; active = hit-call score of the fitted dose curve at least 0.9, where 1 is the maximum)
Chain of Peroxisome proliferator-activated receptor gamma (Homo sapiens) (P37231 whole entry, looked up, the tested form may be a part): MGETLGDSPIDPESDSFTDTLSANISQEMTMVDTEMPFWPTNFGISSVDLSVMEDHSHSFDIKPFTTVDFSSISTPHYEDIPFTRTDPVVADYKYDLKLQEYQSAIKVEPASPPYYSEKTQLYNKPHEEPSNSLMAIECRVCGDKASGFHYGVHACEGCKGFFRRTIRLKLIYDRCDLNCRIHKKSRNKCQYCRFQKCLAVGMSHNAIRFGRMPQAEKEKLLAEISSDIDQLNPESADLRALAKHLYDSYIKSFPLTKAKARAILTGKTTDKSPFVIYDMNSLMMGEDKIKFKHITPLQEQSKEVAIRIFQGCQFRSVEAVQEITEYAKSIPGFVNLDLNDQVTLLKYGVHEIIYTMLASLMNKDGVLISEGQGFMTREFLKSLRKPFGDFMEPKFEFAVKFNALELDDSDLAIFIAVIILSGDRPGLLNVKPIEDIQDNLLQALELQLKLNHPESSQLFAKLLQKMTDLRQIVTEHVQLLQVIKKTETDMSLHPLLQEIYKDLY
Summary of the method: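 Read-out: reporter mRNA induction, detected by fluorescence after RT-PCR and capillary electrophoresis. Transiently transfected human HepG2 liver cells carrying a chimeric NR-Gal4 construct were dosed for 24 h; activity was fitted upward relative to DMSO.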

[15] = molecular target: human Retinoic Acid Receptor gamma (RARg), RARG (gene 5916) (UniProt P13631); assay: ATG_RARg_TRANS: Attagene TRANS-FACTORIAL HepG2 Assay for human Retinoic Acid Receptor gamma (RARg) (AID 2283009; active = hit-call score of the fitted dose curve at least 0.9, where 1 is the maximum)
Chain of human Retinoic Acid Receptor gamma (RARg), RARG (gene 5916) (P13631 whole entry, looked up, the tested form may be a part): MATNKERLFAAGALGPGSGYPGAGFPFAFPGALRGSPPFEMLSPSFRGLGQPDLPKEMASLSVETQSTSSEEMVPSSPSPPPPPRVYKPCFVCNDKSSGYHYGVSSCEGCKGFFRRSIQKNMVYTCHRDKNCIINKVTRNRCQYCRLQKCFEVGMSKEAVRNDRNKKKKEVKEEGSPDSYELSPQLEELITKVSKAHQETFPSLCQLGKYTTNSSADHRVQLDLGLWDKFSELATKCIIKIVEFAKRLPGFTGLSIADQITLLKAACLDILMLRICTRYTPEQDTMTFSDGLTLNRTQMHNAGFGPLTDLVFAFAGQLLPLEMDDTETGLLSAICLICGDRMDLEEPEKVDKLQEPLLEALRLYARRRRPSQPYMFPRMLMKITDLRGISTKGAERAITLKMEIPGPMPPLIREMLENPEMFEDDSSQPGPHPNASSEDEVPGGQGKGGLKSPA
Summary of the method: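 Gain-of-signal relative to DMSO is reported from fluorescent capillary electrophoresis of RT-PCR reporter products. These came from HepG2 cells expressing transfected RARg-GAL4 chimeras with UAS reporters, harvested 24 h after dosing.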

[16] = molecular target: human RAR-related Orphan Receptor beta (RORb), RORB (gene 6096) (UniProt Q92753); assay: ATG_RORb_TRANS: Attagene TRANS-FACTORIAL HepG2 Assay for human RAR-related Orphan Receptor beta (RORb) (AID 2283010; active = hit-call score of the fitted dose curve at least 0.9, where 1 is the maximum)
Chain of human RAR-related Orphan Receptor beta (RORb), RORB (gene 6096) (Q92753 whole entry, looked up, the tested form may be a part): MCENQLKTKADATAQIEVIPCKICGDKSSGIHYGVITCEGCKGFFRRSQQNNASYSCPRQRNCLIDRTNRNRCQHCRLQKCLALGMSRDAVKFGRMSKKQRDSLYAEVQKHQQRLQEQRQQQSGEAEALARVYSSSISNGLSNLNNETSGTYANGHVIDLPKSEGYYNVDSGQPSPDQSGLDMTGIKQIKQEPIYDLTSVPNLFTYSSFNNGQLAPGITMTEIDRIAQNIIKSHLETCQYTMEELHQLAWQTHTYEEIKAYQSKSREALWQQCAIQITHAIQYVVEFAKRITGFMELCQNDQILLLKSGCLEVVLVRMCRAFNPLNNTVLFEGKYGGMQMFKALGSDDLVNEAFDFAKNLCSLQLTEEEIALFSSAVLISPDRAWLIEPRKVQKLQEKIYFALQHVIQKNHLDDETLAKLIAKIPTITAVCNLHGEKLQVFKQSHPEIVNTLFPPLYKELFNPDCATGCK
Summary of the method: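 Multiplexed transcription-factor reporter assay: HepG2 cells transiently carrying NR-Gal4/GAL4-UAS constructs, 24 h treatment, mRNA quantified by RT-PCR plus capillary electrophoresis fluorescence; activity scored as induction over DMSO.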

[17] = ATG_NF_kB_CIS: Attagene CIS-FACTORIAL HepG2 Assay for human Nuclear Factor Kappa B (NF-kB) (AID 2282991); details: HepG2 Attagene cis-factorial NF-kB reporter mRNA; actives raise or lower the signal
Summary of the method: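 Read-out: reporter transcript levels quantified by RT-PCR plus capillary electrophoresis of 6-FAM-labelled, HpaI-cut fragments. Transfected HepG2 cells, 24 h compound exposure, endogenous NF-kB-driven cis element; gain or loss scored versus DMSO.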

[18] = molecular target: Cellular tumor antigen p53 (Homo sapiens) (UniProt P04637); assay: ATG_p53_CIS: Attagene CIS-FACTORIAL HepG2 Assay for human p53 Transcription Factor (AID 2282994); details: HepG2 p53 cis-element reporter, Attagene mRNA; actives raise or lower the signal
Chain of Cellular tumor antigen p53 (Homo sapiens) (P04637 whole entry, looked up, the tested form may be a part): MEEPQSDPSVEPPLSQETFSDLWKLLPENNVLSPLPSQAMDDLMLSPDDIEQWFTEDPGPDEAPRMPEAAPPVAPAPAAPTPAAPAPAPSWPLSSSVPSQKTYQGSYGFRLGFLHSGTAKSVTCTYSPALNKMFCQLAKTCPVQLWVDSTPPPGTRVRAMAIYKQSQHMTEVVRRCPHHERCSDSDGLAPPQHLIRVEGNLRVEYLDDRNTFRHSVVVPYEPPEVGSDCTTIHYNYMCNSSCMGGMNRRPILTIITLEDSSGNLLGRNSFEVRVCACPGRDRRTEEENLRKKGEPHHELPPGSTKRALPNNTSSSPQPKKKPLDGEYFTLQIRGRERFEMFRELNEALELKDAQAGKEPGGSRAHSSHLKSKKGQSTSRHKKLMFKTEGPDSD
Summary of the method: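 Steps: transfect HepG2 with multiplexed cis reporter constructs; dose chemicals 24 h; extract RNA, reverse-transcribe, PCR-amplify reporter sequences; FAM-label, HpaI-digest, resolve fragments by CE. Activity fitted both directions relative to DMSO.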

[19] = molecular target: human Peroxisome Proliferator-activated Receptor delta (PPARd), PPARD (gene 5467) (UniProt Q03181); assay: ATG_PPARd_TRANS: Attagene TRANS-FACTORIAL HepG2 Assay for human Peroxisome Proliferator-activated Receptor delta (PPARd) (AID 2283002; active = hit-call score of the fitted dose curve at least 0.9, where 1 is the maximum)
Chain of human Peroxisome Proliferator-activated Receptor delta (PPARd), PPARD (gene 5467) (Q03181 whole entry, looked up, the tested form may be a part): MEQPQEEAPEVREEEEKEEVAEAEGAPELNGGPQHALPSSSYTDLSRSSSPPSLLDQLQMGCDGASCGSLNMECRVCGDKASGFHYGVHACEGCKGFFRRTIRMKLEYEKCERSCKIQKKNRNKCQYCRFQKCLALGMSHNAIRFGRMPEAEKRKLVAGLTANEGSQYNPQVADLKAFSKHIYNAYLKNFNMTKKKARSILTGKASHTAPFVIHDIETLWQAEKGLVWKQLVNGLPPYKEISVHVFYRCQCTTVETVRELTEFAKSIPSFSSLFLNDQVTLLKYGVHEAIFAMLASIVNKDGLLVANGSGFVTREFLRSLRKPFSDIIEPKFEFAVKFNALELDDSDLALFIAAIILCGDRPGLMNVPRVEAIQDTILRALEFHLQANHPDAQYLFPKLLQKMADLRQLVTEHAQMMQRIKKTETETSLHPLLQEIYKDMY
Summary of the method: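 Measured quantity: GAL4-UAS reporter transcript induction in HepG2 after 24 h chemical dosing, with NR-Gal4 chimeras supplied by transient transfection. Detection by RT-PCR and capillary electrophoresis; upward fit against DMSO.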

[20] = molecular target: Nuclear receptor subfamily 1 group I member 2 (Homo sapiens) (UniProt O75469); assay: ATG_PXR_TRANS: Attagene TRANS-FACTORIAL HepG2 Assay for human Pregnane X Receptor (PXR) (AID 2283008; active = hit-call score of the fitted dose curve at least 0.9, where 1 is the maximum)
Chain of Nuclear receptor subfamily 1 group I member 2 (Homo sapiens) (O75469 whole entry, looked up, the tested form may be a part): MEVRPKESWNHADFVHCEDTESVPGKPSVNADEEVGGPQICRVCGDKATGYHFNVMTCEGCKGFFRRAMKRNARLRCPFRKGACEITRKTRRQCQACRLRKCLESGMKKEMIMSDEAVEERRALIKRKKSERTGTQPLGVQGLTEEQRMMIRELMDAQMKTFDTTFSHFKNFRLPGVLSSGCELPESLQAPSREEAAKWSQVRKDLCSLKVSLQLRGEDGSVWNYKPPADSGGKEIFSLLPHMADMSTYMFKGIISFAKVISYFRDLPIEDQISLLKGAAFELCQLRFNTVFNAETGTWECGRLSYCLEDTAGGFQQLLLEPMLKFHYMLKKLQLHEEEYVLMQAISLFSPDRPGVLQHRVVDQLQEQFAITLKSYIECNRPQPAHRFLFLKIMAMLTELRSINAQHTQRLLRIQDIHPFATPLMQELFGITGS
Summary of the method: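 HepG2 transfected (FuGene 6) with GAL4-UAS reporter units + PXR-Gal4 chimera; dosed 24 h. Total RNA → oligo(dT) RT → PCR → 6-FAM primer extension → HpaI cut → CE. Gain-of-signal vs DMSO.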

Measured: AC50

Nc1nc(=S)c2[nH]cnc2[nH]1
active: [3] 2.69 µM | [4] 35.5 µM
inactive: [1] | [2] | [5] | [6] | [7] | [8] | [9] | [10] | [11] | [12] | [13] | [14] | [15] | [16]

Cc1cc(SC2=C(O)C[C@@](CCc3ccc(N)cc3)(C(C)C)OC2=O)c(C(C)(C)C)cc1CO
active: [3] 4.49 µM | [20] 1.65 µM
inactive: [1] | [17] | [4] | [18] | [5] | [6] | [7] | [8] | [19] | [10] | [13] | [16]

OCC(O)CO
inactive: [5] | [6] | [7] | [8] | [10] | [13]

CC(C)c1cccc(C(C)C)c1
inactive: [1] | [17] | [3] | [4] | [5] | [6] | [7] | [8] | [19] | [10] | [11] | [13] | [20]

O=C1c2c(O)cccc2Cc2cccc(O)c21
inactive: [1] | [3] | [4] | [18] | [6] | [7] | [8] | [9] | [10] | [16]
active: [5] 5.39 µM | [13] 15 µM

O=C(O)CC(O)(CC(=O)O)C(=O)O
inactive: [5] | [6] | [7] | [8] | [10] | [13]

Cn1cnc2c1c(=O)[nH]c(=O)n2C
inactive: [1] | [17] | [3] | [4] | [5] | [6] | [7] | [8] | [10] | [13] | [14] | [20] | [15]

C#CC(O)C(CC)CCCC (stereo not drawn)
active: [17] 67.2 µM | [3] 53.3 µM | [14] 59.2 µM | [20] 25.5 µM
inactive: [1] | [4] | [5] | [6] | [7] | [8] | [10] | [13] | [16]

Cc1cc(Cc2ccc(N)c(C)c2)ccc1N
inactive: [1] | [17] | [3] | [4] | [18] | [5] | [6] | [7] | [8] | [10] | [12] | [13] | [20]

CCCCCCCCCC[N+](C)(C)[O-]
inactive: [1] | [3] | [4] | [18] | [5] | [6] | [7] | [8] | [19] | [10] | [13] | [14] | [20]

CCCCC(CC)COC(=O)CCCCCCCC(=O)OCC(CC)CCCC (stereo not drawn)
inactive: [1] | [17] | [3] | [4] | [18] | [5] | [6] | [7] | [8] | [9] | [10] | [13] | [20]

C/C=C/c1ccc(OC)cc1
inactive: [1] | [17] | [3] | [4] | [5] | [6] | [7] | [8] | [9] | [19] | [10] | [13] | [20]

O=Cc1ccccc1C=O
inactive: [1] | [3] | [4] | [5] | [6] | [7] | [8] | [9] | [19] | [10] | [13] | [14] | [20] | [16]

CCCCCCCCCCCCCCOS(=O)(=O)O
active: [9] 5.1 µM | [13] 30.1 µM | [14] 11.1 µM
inactive: [1] | [3] | [4] | [18] | [5] | [6] | [7] | [8] | [10] | [16]

O=C1OC(c2ccc(O)cc2)(c2ccc(O)cc2)c2ccccc21
active: [1] 22.8 µM | [17] 176 µM | [3] 177 µM | [4] 26.2 µM | [6] 14.6 µM | [7] 29.7 µM | [13] 15 µM | [20] 0.604 µM
inactive: [18] | [5] | [8] | [10] | [12] | [15]

— PubChem BioAssay (EPA / NIEHS)
